Data on eleven compounds can be found in PubChem BioAssay (NCATS).

“And” between values parts separate entries of the source, which are not always exact repeats. Equal entries are not always repeated. Inconclusive results are not listed. The source made the active and inactive calls. Unless noted, calls follow the shape of the dose curve; as a rule, active = well fitted curve in the direction sought with a large enough effect; inconclusive = small, poorly fitted or top-dose-only effect, or another doubt; inactive = no such curve, though single readings can be large; an effect the other way counts as inactive or inconclusive.

A short description of assay [1]: Cell Viability - LYMP2-002 (AID 977).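 Also: plate controls were DMSO only for no effect and 92 µM tetraoctylammonium bromide for full effect.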 The procedure, abridged: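 Luminescent ATP readout (CellTiter-Glo, 30 min room temperature) after 24 h compound exposure at 37 C of a human lymphoblastoid line, 2500 cells/well. AC50 values derived by standard Hill fitting of qHTS concentration-response data.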
Assay [2] in a line: Cell Viability - LYMP2-006 (AID 978). Also: % is scaled to controls: 0 for no effect and ±100 for the full control effect; nearly all actives have a fitted effect of over 60% in size. The method, boiled down: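 Potency values are Hill-fit AC50s for decreases in intracellular ATP (CellTiter-Glo luminescence). LYMP2-006 lymphoblastoid cells, 2500 per well, were exposed to compound in complete culture medium for 24 hr at 37 C.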
Assay [3] in a line: Cell Viability - LYMP2-007 (AID 979).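 Also: cells exposed to compound for 24 h before reading; 0% = DMSO only and the negative end = 92 µM tetraoctylammonium bromide; nearly all actives have a fitted effect of over 60% in size.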 The method, boiled down: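 Human lymphoblastoid LYMP2-007 cells (2500/well) preincubated 5 h at 37 C, then treated 24 h at 37 C in complete medium. Viability by CellTiter-Glo ATP luminescence after 30 min at room temperature; AC50 from Hill fits.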
A short description of assay [4]: Cell Viability - LYMP2-008 (AID 980). Also: % is scaled to controls: 0 for no effect and ±100 for the full control effect; nearly all actives have a fitted effect of over 60% in size. The method, boiled down: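 LYMP2-008 lymphoblastoid cells (2500/well) plated 5 h, then treated 24 h at 37 C in complete medium. Viability read as intracellular ATP by CellTiter-Glo luminescence after 30 min at room temperature; AC50 from Hill fits.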
Assay [5] is described as follows: Cell Viability - LYMP2-010 (AID 981). Also: % is scaled to controls: 0 for no effect and ±100 for the full control effect; nearly all actives have a fitted effect of over 55% in size. The method, boiled down: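 Human lymphoblastoid LYMP2-010 cells (2500/well) treated 24 h at 37 C in complete medium; viability read as intracellular ATP by CellTiter-Glo luminescence. AC50 from Hill fits of concentration-response data; tetraoctylammonium bromide positive control.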
A short description of assay [6]: Cell Viability - LYMP2-012 (AID 982).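 Also: cellular ATP by luciferase luminescence where a drop means cytotoxicity; cells exposed to compound for one day before reading; 0% = DMSO only and full loss = 92 µM tetraoctylammonium bromide; nearly all actives have a fitted effect of over 55% in size.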
The nature of assay [7]: Cell Viability - LYMP2-014 (AID 983).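 Also: plate controls were DMSO only for no effect and 92 µM tetraoctylammonium bromide for full effect; nearly all actives have a fitted effect of over 50% in size.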 The method, boiled down: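 LYMP2-014 human lymphoblastoid cells, 2500/well, treated 24 h at 37 C in complete medium; viability by CellTiter-Glo ATP luminescence after 30 min at room temperature. AC50 from Hill fits of qHTS concentration-response; tetraoctylammonium bromide positive control.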
Assay [8] can be described thus: Cell Viability - LYMP2-016 (AID 984). Also: % is scaled to controls: 0 for no effect and ±100 for the full control effect; nearly all actives have a fitted effect of over 55% in size. The method, boiled down:
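Cytotoxicity was scored by luminescent ATP content (CellTiter-Glo) after 24 h compound exposure at 37 C of a human lymphoblastoid line at 2500 cells/well. Concentration-response data were fitted to the Hill equation for AC50.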

A short description of assay [9]: Cell Viability - LYMP2-018 (AID 985).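 Also: compound exposure lasted 24 hr at 37 °C; plate controls were DMSO only for no effect and tetraoctylammonium bromide at 92 µM for full effect; nearly all actives have a fitted effect of over 50% in size.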 The procedure, abridged:
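Human lymphoblastoid LYMP2-018 cells, 2500/well, settled 5 hr at 37 C then exposed to compound 24 hr at 37 C; intracellular ATP measured by CellTiter-Glo luminescence. AC50 from Hill-equation concentration-response fits.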

Assay [10] in a line: Cell Viability - LYMP2-020 (AID 986).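 Also: plate controls were DMSO only for no effect and tetraoctylammonium bromide at 92 µM for full effect; nearly all actives have a fitted effect of over 55% in size.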 The method, boiled down: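 Human lymphoblastoid LYMP2-020 cells (2500/well) preincubated 5 h at 37 C, then treated 24 h at 37 C. Viability measured as intracellular ATP by CellTiter-Glo luminescence after 30 min at room temperature; AC50 from Hill fits.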
Assay [11] in a line: Cell Viability - LYMP2-022 (AID 987). The method, boiled down: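 LYMP2-022 lymphoblastoid cells (2500/well, complete medium) were treated with compounds for 24 hours at 37 C; intracellular ATP was then read by CellTiter-Glo luminescence after 30 min at room temperature. AC50 values were derived from Hill-equation fits.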
A short description of assay [12]: Cell Viability - LYMP2-024 (AID 988).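 Also: plate controls were DMSO only for no effect and 92 µM tetraoctylammonium bromide for full effect; nearly all actives have a fitted effect of over 60% in size.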 The method, boiled down: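 Human lymphoblastoid LYMP2-024 cells (2500/well) rested 5 hr, then treated with compound for 24 hr at 37 C in complete medium. Viability was measured as intracellular ATP by CellTiter-Glo luminescence. AC50 values came from Hill-equation fits.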
Assay [13] can be described thus: Cell Viability - LYMP2-026 (AID 989). Also: % is scaled to controls: 0 for no effect and ±100 for the full control effect; nearly all actives have a fitted effect of over 50% in size. The procedure, abridged: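 Human lymphoblastoid LYMP2-026 cells, 2500/well, exposed to compound 24 h at 37 C in complete medium. Viability as intracellular ATP by CellTiter-Glo luminescence; AC50 from Hill fits of qHTS concentration-response.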
Assay [14] is described as follows: Cell Viability - LYMP1-002 - Assay at 24 hr (AID 993). Also: % is scaled to controls: 0 for no effect and ±100 for the full control effect. The method, boiled down:
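Human lymphoblastoid LYMP1-002 cells (2500/well) treated 24 h at 37 °C; viability as intracellular ATP by CellTiter-Glo luminescence. Tetraoctylammonium bromide as positive control; AC50 from Hill-equation fits of qHTS concentration-response.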

Assay [15] can be described thus: Cell Viability - LYMP1-002 - Assay at 40 hr (AID 994). The method, boiled down: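 LYMP1-002 human lymphoblastoid cells (2500/well, complete medium) were treated with compounds for 40 hr at 37 C. Intracellular ATP was measured by CellTiter-Glo luminescence, and AC50 values came from Hill-equation fits of concentration-response data; tetraoctylammonium bromide was the positive control.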

Assay [16] in a line: qHTS Assay for Lipid Storage Modulators (AID 1519; calls by dose curve; as to activity change, negative = inhibition: % is scaled to controls: 0 for no effect and ±100 for the full control effect). As to conditions: Drosophila S3 cells, BODIPY lipid droplet/cell ratio, laser cytometry, cells loaded with oleic acid. The method, boiled down: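 Cells seeded at 5,000 per well were treated with compounds over a concentration series and loaded with oleic acid (400 uM, as added). Lipid droplet fluorescence (488 nm excitation, 500-530 nm channel) was read by laser-scanning cytometry and normalized to 20 uM Triacsin C.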

The target in assay [17] is DNA repair nuclease/redox regulator APEX1 (Homo sapiens) (UniProt P27695). As to the kind of experiment: qHTS Validation Assay for Inhibitors of the Human Apurinic/apyrimidinic Endonuclease 1 (APE1) (AID 1705; also: potency is read from the fitted curve at half-maximal effect). The procedure, abridged: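 Activity read as rising fluorescence (598 nm emission, 525 nm excitation) from incision of a TAMRA/BHQ-2 duplex carrying a THF abasic site (50 nM). Compound and enzyme sat 15 min at RT before substrate start; signal change between first and third 60-s reads.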

Assay [18] can be described thus: Counterscreen for APE1 Inhibitors: Fluorescent Dye Displacement Validation Assay (AID 1707).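 Also: plate controls were ThO with dsDNA and no compound for no effect and ThO without dsDNA for full effect.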 The procedure, abridged:
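ThO 250 nM + dsDNA 50 nM (THF abasic site, 5'-TAMRA), Tris-HCl pH7.5/50mM NaCl/2 mM MgCl2/0.01% Tween-20; compounds pin-transferred; ex 480/em 540 nm endpoint. Neutral = no compound; no-DNA ThO wells = negative control.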
(Counterscreens check selectivity or assay interference.)

The mark [19] stands for this setting: measured here: cell count channel max response.
Setting [20] is: measured here: lipid channel max response.

DNA repair nuclease/redox regulator APEX1 (Homo sapiens), sequence (P27695 whole entry, looked up): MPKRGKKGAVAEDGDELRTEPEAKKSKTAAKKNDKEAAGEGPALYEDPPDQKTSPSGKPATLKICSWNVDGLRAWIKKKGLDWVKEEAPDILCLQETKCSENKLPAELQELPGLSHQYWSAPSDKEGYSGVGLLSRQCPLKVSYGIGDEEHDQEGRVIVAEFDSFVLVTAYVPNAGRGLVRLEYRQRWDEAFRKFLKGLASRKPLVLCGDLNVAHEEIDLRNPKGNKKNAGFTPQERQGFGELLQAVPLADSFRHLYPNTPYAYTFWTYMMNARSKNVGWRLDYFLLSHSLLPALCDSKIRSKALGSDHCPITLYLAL

Regarding `NC(=O)c1ccccc1O`, the compound was classed as inactive in assay [1], in assay [2], in [3], in assay [4], in assay [5] and in [6]. Moreover, the result in assay [7], in assay [8], in assay [11], in [13] and in [14] was inactive. For the same compound, the Potency result in assay [9], in assay [10], in [12] and in assay [15] was “inactive” each time. Further, in [16] (at 57.5 µM (top of the series)), the activity change, negative = inhibition was 8.72% (inactive). The figures for the max response in assay [16] (setting [19]) and in assay [16] (setting [20]) were 13.3% and 29.8%, respectively.

Consider `COc1ccc(C(=O)c2ccccc2O)c(O)c1`, for which the activity change, negative = inhibition in assay [16] (at 25.7 µM (top of the series)) was -7.39% (inactive); in [16] (at 57.5 µM (top of the series)) it was 4.5% (inactive). The max response in [16] (setting [19]) is -10.6% and 8.18%; in assay [16] (setting [20]), -18.3% and 15.8%.

Turning to `C=C[C@H]1CN2CC[C@H]1C[C@@H]2[C@@H](O)c1ccnc2ccc(OC)cc12`, the call in assay [1], in assay [2], in [3], in [4], in assay [5] and in assay [6] was inactive. For the same compound, the result in assay [7], in [8], in assay [11], in assay [13] and in assay [14] was inactive. Further, the Potency result in [10], in assay [12] and in assay [15] was “inactive” in each case.

On to `CCN(CC)CCNC(=O)COc1ccc(OC)cc1`, for which the results for the activity change, negative = inhibition in assay [16] (at 25.7 µM (top of the series)) and in [16] (at 57.5 µM (top of the series)) were -2.56% (inactive) and 3.31% (inactive), respectively. For the same compound, the max response is 7.9% and 27.2% in [16] (setting [19]); 4.41% and 33.1% in assay [16] (setting [20]).

As to `COc1ccc(C(=O)c2ccccc2)c(O)c1`, the compound was called inactive in assay [1], in assay [2], in assay [3], in [4], in assay [5] and in assay [6]. The result in assay [7], in [8], in assay [11], in assay [13] and in [14] was inactive. For the same compound, the Potency result in assay [9], in assay [10], in assay [12] and in assay [15] was “inactive” in each case. The activity change, negative = inhibition in assay [16] (at 25.7 µM (top of the series)) was -0.0822% (inactive); in [16] (at 57.5 µM (top of the series)), 9.05% (inactive). Besides, the max response is -14% and -2.88% in [16] (setting [19]); -14.1% and 8.45% in assay [16] (setting [20]).

Consider `O=C1C(O)=C(O)C(=O)C(O)=C1O`, for which the figures for the activity change, negative = inhibition in assay [16] (at 25.7 µM (top of the series)) and in assay [16] (at 57.5 µM (top of the series)) were -0.531% (inactive) and 9.14% (inactive), respectively. Also, the max response in [16] (setting [19]) is -3.62% and 13.5%; in assay [16] (setting [20]) it was -3.42% and 27.1%.

As for `OC[C@H]1O[C@@H]2O[C@H]3[C@H](O)[C@@H](O)[C@@H](O[C@H]4[C@H](O)[C@@H](O)[C@@H](O[C@H]5[C@H](O)[C@@H](O)[C@@H](O[C@H]6[C@H](O)[C@@H](O)[C@@H](O[C@H]7[C@H](O)[C@@H](O)[C@@H](O[C@H]8[C@H](O)[C@@H](O)[C@@H](O[C@H]1[C@H](O)[C@H]2O)O[C@@H]8CO)O[C@@H]7CO)O[C@@H]6CO)O[C@@H]5CO)O[C@@H]4CO)O[C@@H]3CO`, the result in assay [1], in assay [2], in [3], in assay [4], in assay [5] and in assay [6] was inactive. In addition, the compound was called inactive in assay [7], in [8], in assay [11], in assay [13] and in assay [14]. For the same compound, the Potency entry in [9], in assay [10], in assay [12] and in [15] was “inactive” each time.

In the case of `CC(=O)OCC1=C(C(=O)O)N2C(=O)[C@@H](NC(=O)CSc3ccncc3)[C@H]2SC1`, the Potency in assay [17] is 8.91 µM (active). Further, in assay [18], the compound was called inactive.

In the case of `COc1cc([C@H]2Oc3cc([C@H]4Oc5cc(O)cc(O)c5C(=O)[C@@H]4O)ccc3O[C@@H]2CO)ccc1O`, the compound was called inactive in [1], in [2], in assay [3], in assay [4], in assay [5] and in assay [6]. Further, the call in assay [7], in assay [8], in assay [11], in [13] and in assay [14] was inactive. Besides, the Potency result in assay [9], in [10], in assay [12] and in assay [15] was “inactive” each time.

With `N=C(N)N1CCc2ccccc2C1`, the activity change, negative = inhibition in assay [16] (at 25.7 µM (top of the series)) was -0.877% (inactive). In addition, the max response in assay [16] (setting [19]) is -5.56%; in assay [16] (setting [20]), -6.4%.

For `Oc1ccc(Cl)cc1Cc1cc(Cl)ccc1O`, in assay [14], the result was inactive.
